Source: PubChem BioAssay (Tox21)
Inconclusive results are not listed. Where a call stands in place of a potency, no number is given. Active and inactive are the calls of the source. Calls come from the whole dose curve; as a rule, active = well fitted cell-killing curve with a large enough effect in the repeat runs; inconclusive = weak or mixed curves, or effect the other way; inactive = flat fitted curve, though single readings scatter.

Test: qHTS RealTime-Glo MT Cell Viability Assay in HEK293 cells - 0 hour (AID 1224880); note: top concentration of the series differs between compounds; nearly all actives have a fitted effect of over 45% in size
Details: RealTime-Glo luminescence; series mostly up to 76.8 µM
From the text: U.S. Tox21 Program National Center for Advancing Translational Sciences [NCATS] NIH Chemical Genomics Center [NCGC] U.S. Environmental Protection Agency [EPA] National Institutes of Environmental Health Sciences [NIEHS] National Toxicology Program [NTP] U.S. Food and Drug Administration [FDA] Tox21 Assay Overview: Measure of cell viability is critical in the cell-base assay. Analysis of cell viability is necessary for the characterization of cell responses to cytotoxic drugs and environmental stress. A RealTime-Glo MT Cell Viability Assay to monitor cell viability in real time of continues cell culture during 40 hours of compound treatment was used to screen Tox21 10K library compounds in Hek293 cells. The RealTime-Glo MT Cell Viability Assay is a nonlytic, homogeneous, bioluminescent method to measure cell viability in real time using a simple, plate-based method. The assay involves adding NanoLuc luciferase and a cell-permeant prosubstrate to cells in culture. Viable cells reduce the proprietary prosubstrate to generate a substrate for NanoLuc luciferase. This substrate diffuses from cells into the surrounding culture medium, where it is rapidly used by the NanoLuc Enzyme to produce a luminescent signal. The signal correlates with the number of viable cells, making the assay well suited for cytotoxicity studies.
Tox21 Assay Protocol Summary: The mixture of Hek293 cell suspension and reagents were dispensed at 600cells/6 ul/well in 1536-well tissue culture treated black solid bottom plates using a Multidrop dispenser. After the assay plates were incubated at a 37 C/5% CO2 incubator for 5 hours, 23 nL of compounds dissolved in DMSO, positive and negative controls was transferred to the assay plate by a pintool work station. The plates were incubated at 37 C for 40 hours. The luminescence intensity were measured at 0h, 8h, 16h, 24h, 32h and 40h time points using ViewLux plate reader during compound treatment.

| Structure (SMILES) | Potency | activity change, negative = cytotoxicity |
| --- | --- | --- |
| O=S(=O)(c1ccc(Cl)cc1)c1ccc(Cl)cc1 | inactive |  |
| CC1(C)[C@H](C(=O)O[C@H](C#N)c2cccc(Oc3ccccc3)c2)[C@@H]1/C=C(\Cl)C(F)(F)F | inactive |  |
| CC(c1ccc(O)cc1)c1ccc(O)cc1 | inactive |  |
| CCCCCCCCCCCCCC[P+](CCCCCC)(CCCCCC)CCCCCC (tested in a mixture with another compound) | inactive |  |
| COCC(=O)N(c1c(C)cccc1C)[C@H](C)C(=O)OC | inactive |  |
| ClC1=C(Cl)[C@]2(Cl)[C@H]3[C@H]([C@H]4C=C[C@H]3C4)[C@@]1(Cl)C2(Cl)Cl | inactive |  |
| CNC(C)Cc1ccc2c(c1)OCO2 (stereo not given) | inactive |  |
| Cc1ccc(OP(=O)(Oc2ccccc2)Oc2ccccc2)cc1 | inactive |  |
| c1ccc(Nc2ccc3ccccc3c2)cc1 | inactive |  |
| CC1(c2ccc(Oc3ccccc3)cc2)OC(=O)N(Nc2ccccc2)C1=O (stereo not given) | inactive |  |
| CCN(CC)C(=S)[S-].CCN(CC)C(=S)[S-].[Zn+2] | inactive |  |
| CCN(CC)c1c([N+](=O)[O-])cc(C(F)(F)F)c(N)c1[N+](=O)[O-] | inactive |  |
| CCCCN(CCCC)C(=S)[S-].CCCCN(CCCC)C(=S)[S-].[Zn+2] | inactive |  |
| Oc1ccc(C2(c3ccc(O)cc3)c3ccccc3-c3ccccc32)cc1 | inactive |  |
| SCc1ccco1 | inactive |  |
| COC(=O)N(C(=O)N1COC2(C(=O)OC)Cc3cc(Cl)ccc3C2=N1)c1ccc(OC(F)(F)F)cc1 (stereo not given) | inactive |  |
| CN(C)C1CSSSC1 | inactive |  |
| CSCCCN=C=S | inactive |  |
| ClCc1ccccc1CCl | inactive |  |
| C[C@]12CC[C@H]3[C@@H](CCC4=CC(=O)CC[C@@]43C)[C@@H]1CC[C@@H]2O | inactive |  |

| Structure (SMILES) | Potency | activity change, negative = cytotoxicity |
| --- | --- | --- |
| Fc1ccc(Oc2ccnc3cc(Cl)cc(Cl)c23)cc1 | inactive |  |
| FC(Cl)(Cl)Cl | inactive |  |
| COc1ccc(OC)c(CC(C)N)c1 (stereo not given) | inactive |  |
| O=[N+]([O-])c1cc([N+](=O)[O-])c2ccccc2c1 | inactive |  |
| CC(C)CCCCCOC(=O)c1ccccc1C(=O)OCCCCCC(C)C | inactive |  |
| O=C1c2ccccc2C(=O)C1C(=O)C(c1ccccc1)c1ccc(Cl)cc1 (stereo not given) | inactive |  |
| CN(C)c1ccc(N=Nc2ccccc2)cc1 | inactive |  |
| CC(C)[C@H](C(=O)O[C@H](C#N)c1cccc(Oc2ccccc2)c1)c1ccc(Cl)cc1 | inactive |  |
| CC(C)OS(C)(=O)=O | inactive |  |
| C1CCC2CCCCC2C1 (stereo not given) | inactive |  |
| ClC1=C(Cl)[C@]2(Cl)[C@@H]3[C@@H](Cl)[C@H](Cl)C[C@@H]3[C@@]1(Cl)C2(Cl)Cl | inactive |  |
| Brc1c(Br)c(Br)c(Oc2c(Br)c(Br)c(Br)c(Br)c2Br)c(Br)c1Br |  | -0.353% [at 15.8 µM] (inactive) |
| Clc1ccc(-c2ccccc2)cc1 | inactive |  |
| COc1ccc(N)cc1N | inactive |  |
| O=c1[nH]c2ccccc2n1CCCN1CCC(n2c(=O)[nH]c3cc(Cl)ccc32)CC1 | inactive |  |
| CC(C)[C@H](C(=O)OC(C#N)c1cccc(Oc2ccccc2)c1)c1ccc(OC(F)F)cc1 (stereo not given in full) | inactive |  |
| CC1CCC(C(C)C)C(OC(=O)c2ccccc2N)C1 (stereo not given) | inactive |  |
| CC1(C)CN=C(NN=C(/C=C/c2ccc(C(F)(F)F)cc2)/C=C/c2ccc(C(F)(F)F)cc2)NC1 | inactive |  |
| c1ccc2c(c1)[nH]c1cnccc12 | inactive |  |
| Clc1ccc(C(Cl)(Cl)Cl)c(Cl)c1 | inactive |  |
